Bioassay records: PubChem, National Center for Advancing Translational Sciences (NCATS)
TGFb inhibitor: qHTS for Inhibitors of TGF-b. HepG2 CAGA-GFP TGF-b/SMAD3 reporter, GFP fluorescence, 18 h; TGF-beta stimulated, 500 pg/mL final. Potency, µM (highest dose often 46.1 µM), for the others: top-dose activity, negative = inhibition, actives largely listed as inhibitors. actives 1.2% (n = 410,000); note: % is set by controls: 0 for no effect and ±100 for the full control effect; nearly all actives have a fitted effect of over 65% in size
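Per well, imaged GFP fluorescence of HEPG2 CAGA-GFP cells gives the signal; cells get compound, then TGF-beta (500 pg/mL final), 18 h at 37 degrees C; %Activity versus -TGF-beta and +DMSO controls.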
S2 tox: Viability Counterscreen for Primary qHTS for Inhibitors of ATXN expression; S2 cells (HEK-293 line with an ATXN2-luciferase reporter) viability, CellTiter-Fluor protease fluorescence, 24 h; Potency, µM (titrated, usually from 56.7 µM), usual class: cytotoxic; actives 0.49% (n = 400,000); note: nearly all actives have a fitted effect of over 40% in size
ATXN2 expr inh: Primary qHTS for Inhibitors of ATXN expression; HEK-293 ATXN2-luciferase reporter, luminescence, 24 h; Potency, µM (doses to about 57 µM), for inactives: top-dose activity change, negative = inhibition, most hits filed as inhibitors; actives 0.72% (n = 360,000); AID 1745845, 2022; note: % is set by controls: 0 for no effect and ±100 for the full control effect; nearly all actives have a fitted effect of over 55% in size
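qHTS (up to 57 uM final) was run with 24 h compound exposure of reporter cells at 37 °C. Each well was multiplexed: SteadyGlo luminescence measured ATXN2-luciferase expression after a fluorogenic Gly-Phe-AFC viability readout (25 uM final).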
A549 tox-1: Nrf2 qHTS screen for inhibitors: counterscreen for cytotoxicity; actives 0.16% (n = 390,000); Potency, µM (series often up to 46 µM), for the others: at the top dose activity change, negative = cytotoxicity, most hits filed as inhibitors; A549 ARE-Fluc cells, CellTiter-Fluor viability, 18-24 h; AID 504648, 2011; note: % is set by controls: 0 for no effect and ±100 for the full control effect
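A549 ARE-Fluc cells in 5% FBS OPTI-MEM, 5000 cells/well, rested 2 h then exposed to compounds in concentration-response for 18-24 h at 37 °C. Viability by CellTiter-Fluor fluorescence (Ex 405/Em 525) after 30 min; luciferase luminescence (BugLite, 15 min, RT) read afterwards.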
Nrf2 block: Nrf2 qHTS screen for inhibitors; A549 ARE-Fluc reporter, luciferase luminescence, 18-24 h; Potency, µM (series often up to 46 µM), for inactives: at the highest dose activity change, negative = inhibition, actives largely listed as inhibitors; actives 2.1% (n = 360,000); note: % is set by controls: 0 for no effect and ±100 for the full control effect; nearly all actives have a fitted effect of over 60% in size
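Concentration-response testing used A549 ARE_Fluc cells at 5000 cells/well. Following an 18-24 h compound incubation, viability was read by fluorescence (Ex 405/Em 525) and luciferase output by luminescence.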
HepG2 viability: qHTS for Inhibitors of TGF-b: Cytotox Counterscreen; Potency, µM (doses to about 46.1 µM), for the others: at the highest dose activity change, negative = cytotoxicity, usual class: cytotoxic; actives 0.76% (n = 410,000); HepG2 CAGA-GFP viability, ATP luminescence, 18 h
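CellTiter-Glo luminescence gave cytotoxicity after 18 hours at 37 degrees C. The cells were HepG2 CAGA-GFP in 1% FBS DMEM, stimulated with 500 pg/mL TGF-beta after compound addition. %Activity was normalised to no-cell wells (complete cell-killing) and DMSO (no toxicity), and curves were fitted and classified.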
FLuc counter 3: Nrf2 qHTS screen for inhibitors: Purified Fluc Biochemical Counterscreen for Hit Validation; purified firefly luciferase, luminescence inhibition; actives 4% (n = 1,400); Potency, µM (top dose mostly 57.5 µM), inactives show at the top dose activity change, negative = inhibition, most hits filed as inhibitors; shares compounds with Nrf2 block; note: % is set by controls: 0 for no effect and ±100 for the full control effect; nearly all actives have a fitted effect of over 65% in size
Target sequence (P08659 whole entry, looked up): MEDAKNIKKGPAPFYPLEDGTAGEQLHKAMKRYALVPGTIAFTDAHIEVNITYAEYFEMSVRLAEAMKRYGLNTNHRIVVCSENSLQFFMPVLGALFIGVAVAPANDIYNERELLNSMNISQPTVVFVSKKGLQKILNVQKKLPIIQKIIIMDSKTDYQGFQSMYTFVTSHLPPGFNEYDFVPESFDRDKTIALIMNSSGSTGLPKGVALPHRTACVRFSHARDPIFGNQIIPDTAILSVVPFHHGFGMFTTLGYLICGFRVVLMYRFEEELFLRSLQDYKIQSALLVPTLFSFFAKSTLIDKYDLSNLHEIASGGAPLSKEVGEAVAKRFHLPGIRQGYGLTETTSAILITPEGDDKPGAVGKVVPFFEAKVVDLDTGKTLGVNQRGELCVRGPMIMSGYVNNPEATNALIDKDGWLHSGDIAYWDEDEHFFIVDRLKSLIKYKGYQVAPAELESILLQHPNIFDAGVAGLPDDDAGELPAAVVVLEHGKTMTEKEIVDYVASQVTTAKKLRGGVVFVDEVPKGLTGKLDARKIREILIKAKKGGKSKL
A549 tox-2: Nrf2 qHTS screen for inhibitors: A549 ARE-Fluc Cytotoxicity Counterscreen for Hit Validation. A549 ARE-Fluc cells, cytotoxicity counterscreen. shares compounds with Nrf2 block. Potency, µM (highest dose often 46.1 µM), for the others: at the top dose activity change, negative = cytotoxicity, usual class: inhibitors. actives 2% (n = 1,400). AID 720523, 2013;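 note: cells exposed to compounds for 18 to 24 hours; % is set by controls: 0 for no effect and ±100 for the full control effect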
ARE-Fluc inh: Nrf2 qHTS screen for inhibitors: Nrf2 A549 ARE-Fluc Confirmation Assay for Hit Validation; shares compounds with Nrf2 block; A549 ARE-firefly luciferase reporter, luminescence; Potency, µM (highest dose often 46.1 µM), without a hit: at the top dose activity change, negative = inhibition, actives largely listed as inhibitors; actives 74% (n = 1,400); AID 720524, 2013; note: % is set by controls: 0 for no effect and ±100 for the full control effect; nearly all actives have a fitted effect of over 65% in size
* = called active by the depositor; i = inactive; ? = inconclusive; · = not tested or not shown. Sampled rows, rich in hits. Any-hit rate of the full collection: about 3.8%. Calls come from the whole dose curve; as a rule, active = well fitted curve in the direction sought with a large enough effect; inconclusive = small, poorly fitted or top-dose-only effect, or another doubt; inactive = no such curve, though single readings can be large; an effect the other way counts as inactive or inconclusive. Potency is the fitted concentration of half-maximal effect.

SMILES	TGFb inhibitor	S2 tox	ATXN2 expr inh	A549 tox-1	Nrf2 block	HepG2 viability	FLuc counter 3	A549 tox-2	ARE-Fluc inh
COc1ccc(-c2noc(-c3ccc(N4CCOCC4)c([N+](=O)[O-])c3)n2)cc1OC	2%	i	10%	-4%	-6%	2%	·	·	·
COc1ccc(-c2nnc(NC(=O)c3ccc(S(=O)(=O)N4CCc5ccccc5C4)cc3)o2)cc1	-10%	?	?	-10%	2.8µM*	-25%	0%	-25%	8.2µM*
Cc1cc(/C=C2/SC(=S)N(c3ccc([N+](=O)[O-])cc3)C2=O)c(C)n1-c1cccnc1	-12%	?	?	?	6.5µM*	-18%	-18%	-23%	·
CCN(CC)c1ccc(/C=C/c2ccccn2)cc1	121%	·	·	·	·	1%	-13%	9.2µM*	1.6µM*
CCCNc1nc2c(c(=O)n(C)c(=O)n2C)n1Cc1cccc(C)c1	?	i	-9%	-9%	6.5µM*	-8%	0%	2%	10µM*
O=C(NC1CCCCC1)N(c1ccccc1)c1nnc(-c2cccc([N+](=O)[O-])c2)s1	4%	?	·	·	·	-35%	·	·	·
CCN(CC)c1ccc(C(=C2C=CC(=[N+](CC)CC)C=C2)c2ccccc2)cc1	?	0.89µM*	0.35µM*	9.2µM*	1.3µM*	1.8µM*	21µM*	6.5µM*	0.73µM*
CCOc1ccc(CCNc2ncnc3onc(-c4ccc(Cl)cc4)c23)cc1	-5%	·	·	-9%	7.3µM*	-17%	2%	0%	13µM*
CN(Cc1cnc2nc(N)nc(N)c2n1)c1ccc(C(=O)NC(CCC(=O)O)C(=O)O)cc1 (centres undefined)	-27%	i	?	-9%	0.29µM*	0.28µM*	-17%	-9%	1.5µM*
CCCN(CCC)CCCNC(=O)c1cc2cc3ccc(Cl)cc3nc2o1	13%	i	-17%	5%	13%	-14%	·	·	·
COc1cc(OC)nc(O[C@H](C(=O)O)C(OC)(c2ccccc2)c2ccccc2)n1	·	i	8%	·	·	·	·	·	·
CCCc1c(-c2cccc(Br)c2)ncn1Cc1ccccc1OC	·	?	-38%	·	·	·	·	·	·
CCOC(=O)C1(Cc2cccc(OC)c2)CCN(Cc2ccccc2)CC1	-5%	i	-29%	1%	-16%	-5%	·	·	·
CC1(C)Cc2c(C#N)c(N3CCN(C(=O)c4ccco4)CC3)nc(Cc3ccccc3)c2CO1	-15%	?	?	-26%	?	1%	·	·	·
Cc1cc(-c2ccccc2)cc(=O)[nH]1	-7%	?	10%	-1%	5%	31%	·	·	·
Cc1ccc(CN2CCC(CNC(=O)Nc3ccccc3F)CC2)cc1	-6%	i	-16%	-7%	?	-26%	·	·	·
